# Measurements published in the supplement of paper PMC12282887.
# ± gives the standard deviation of the averaged measurements.
# Assays:
# Assay in all cases: promoter activity interaction Z-score (Lux/OD deviation from empty-vector control); higher = stronger promoter induction by the compound
# [1] = tested on: E. coli BW25113 acrABp lux reporter
# Procedure, shortened: (§1)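 Every compound was given at four 1:2 dilutions, in biological duplicates, to E. coli BW25113 carrying low-copy luxCDABE promoter reporters in wild-type or single-gene deletion backgrounds. Growth in 40 µl LB Lennox in 384-well plates at 37°C was followed by OD600 and luminescence readings every 30 min for 12 h, integrated over 0–8 h for wild type and 1–9 h for deletion strains, with wells below 10% of the median growth value excluded. Scores are Z-transformed residuals of growth-normalised luminescence fitted against a control.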
# [2] = tested on: E. coli BW25113 micFp lux reporter
# Procedure, shortened: as §1
# [3] = tested on: E. coli BW25113 ompFp lux reporter
# Procedure, shortened: as §1
# [4] = tested on: E. coli BW25113 robp lux reporter
# Procedure, shortened: as §1
# [5] = tested on: E. coli BW25113 soxSp lux reporter
# Procedure, shortened: as §1
# [6] = tested on: E. coli BW25113 tolCp lux reporter
# Procedure, shortened: as §1
# [7] = 0.0081 µg/ml, genetic background: wild type
# [8] = 0.0081 µg/ml, genetic background: ΔmarA
# [9] = 0.0081 µg/ml, genetic background: Δrob
# [10] = 0.0081 µg/ml, genetic background: ΔsoxS
# [11] = 0.016 µg/ml, genetic background: wild type
# [12] = 0.016 µg/ml, genetic background: ΔmarA
# [13] = 0.016 µg/ml, genetic background: Δrob
# [14] = 0.016 µg/ml, genetic background: ΔsoxS
# [15] = 0.033 µg/ml, genetic background: wild type
# [16] = 0.033 µg/ml, genetic background: ΔmarA
# [17] = 0.033 µg/ml, genetic background: Δrob
# [18] = 0.033 µg/ml, genetic background: ΔsoxS
compound,measurement,setting,value
CC1(C)S[C@@H]2[C@H](/N=C/N3CCCCCC3)C(=O)N2[C@H]1C(=O)O [Mecillinam],promoter activity interaction Z-score,[1]; [7],0.0459 ± 0.4
same,promoter activity interaction Z-score,[1]; [8],1.25 ± 1.5
same,promoter activity interaction Z-score,[1]; [9],-0.273 ± 0.055
same,promoter activity interaction Z-score,[1]; [10],-0.522 ± 0.019
same,promoter activity interaction Z-score,[1]; [11],-0.377 ± 0.16
same,promoter activity interaction Z-score,[1]; [12],0.612 ± 0.15
same,promoter activity interaction Z-score,[1]; [13],-0.267 ± 0.022
same,promoter activity interaction Z-score,[1]; [14],-0.431 ± 0.57
same,promoter activity interaction Z-score,[1]; [15],0.0507 ± 0.0088
same,promoter activity interaction Z-score,[1]; [16],-0.755
same,promoter activity interaction Z-score,[1]; [17],0.113 ± 0.12
same,promoter activity interaction Z-score,[1]; [18],-0.499 ± 0.14
same,promoter activity interaction Z-score,[2]; [7],0.276 ± 0.25
same,promoter activity interaction Z-score,[2]; [8],0.207 ± 0.062
same,promoter activity interaction Z-score,[2]; [9],0.351 ± 0.025
same,promoter activity interaction Z-score,[2]; [10],-0.288 ± 0.15
same,promoter activity interaction Z-score,[2]; [11],0.194 ± 0.12
same,promoter activity interaction Z-score,[2]; [12],0.155 ± 0.054
same,promoter activity interaction Z-score,[2]; [13],0.474 ± 0.16
same,promoter activity interaction Z-score,[2]; [14],0.251 ± 0.044
same,promoter activity interaction Z-score,[2]; [15],0.824 ± 0.39
same,promoter activity interaction Z-score,[2]; [16],-0.211 ± 0.025
same,promoter activity interaction Z-score,[2]; [17],-0.0142 ± 0.33
same,promoter activity interaction Z-score,[2]; [18],0.562 ± 0.17
same,promoter activity interaction Z-score,[3]; [7],0.00268 ± 0.17
same,promoter activity interaction Z-score,[3]; [8],-0.0176 ± 0.4
same,promoter activity interaction Z-score,[3]; [9],-0.211 ± 0.62
same,promoter activity interaction Z-score,[3]; [10],-0.38 ± 0.044
same,promoter activity interaction Z-score,[3]; [11],-1.12 ± 0.37
same,promoter activity interaction Z-score,[3]; [12],-0.241 ± 0.0076
same,promoter activity interaction Z-score,[3]; [13],-0.807 ± 1.2
same,promoter activity interaction Z-score,[3]; [14],-0.124 ± 0.41
same,promoter activity interaction Z-score,[3]; [15],-1.28 ± 0.79
same,promoter activity interaction Z-score,[3]; [16],-0.894 ± 1.1
same,promoter activity interaction Z-score,[3]; [17],-1.44
same,promoter activity interaction Z-score,[3]; [18],0.0879 ± 0.27
same,promoter activity interaction Z-score,[4]; [7],0.327 ± 0.16
same,promoter activity interaction Z-score,[4]; [8],1.43 ± 0.17
same,promoter activity interaction Z-score,[4]; [9],-0.0357 ± 0.087
same,promoter activity interaction Z-score,[4]; [10],0.198 ± 0.16
same,promoter activity interaction Z-score,[4]; [11],-0.956 ± 0.2
same,promoter activity interaction Z-score,[4]; [12],0.379 ± 0.24
same,promoter activity interaction Z-score,[4]; [13],-1.19 ± 0.41
same,promoter activity interaction Z-score,[4]; [14],0.457 ± 1.5
same,promoter activity interaction Z-score,[4]; [15],-1.37 ± 0.12
same,promoter activity interaction Z-score,[4]; [16],-0.827 ± 0.15
same,promoter activity interaction Z-score,[4]; [17],-1.65
same,promoter activity interaction Z-score,[4]; [18],-1.03 ± 0.28
same,promoter activity interaction Z-score,[5]; [7],0.14 ± 0.081
same,promoter activity interaction Z-score,[5]; [8],0.149 ± 0.16
same,promoter activity interaction Z-score,[5]; [9],0.13 ± 0.12
same,promoter activity interaction Z-score,[5]; [10],0.171 ± 0.015
same,promoter activity interaction Z-score,[5]; [11],0.0658 ± 0.21
same,promoter activity interaction Z-score,[5]; [12],0.371 ± 0.073
same,promoter activity interaction Z-score,[5]; [13],0.0922 ± 0.097
same,promoter activity interaction Z-score,[5]; [14],0.495 ± 0.048
same,promoter activity interaction Z-score,[5]; [15],0.18 ± 0.061
same,promoter activity interaction Z-score,[5]; [16],0.154 ± 0.13
same,promoter activity interaction Z-score,[5]; [17],-0.163 ± 0.38
same,promoter activity interaction Z-score,[5]; [18],0.865 ± 0.22
same,promoter activity interaction Z-score,[6]; [7],0.00505 ± 0.64
same,promoter activity interaction Z-score,[6]; [8],-0.0513 ± 0.34
same,promoter activity interaction Z-score,[6]; [9],-0.155 ± 0.23
same,promoter activity interaction Z-score,[6]; [10],-0.674 ± 0.22
same,promoter activity interaction Z-score,[6]; [11],-0.967 ± 0.5
same,promoter activity interaction Z-score,[6]; [12],-0.771 ± 0.8
same,promoter activity interaction Z-score,[6]; [13],-1 ± 0.24
same,promoter activity interaction Z-score,[6]; [14],-0.0514 ± 0.98
same,promoter activity interaction Z-score,[6]; [15],-0.779 ± 2.4
same,promoter activity interaction Z-score,[6]; [16],-0.938
same,promoter activity interaction Z-score,[6]; [17],0.0896 ± 2.1
same,promoter activity interaction Z-score,[6]; [18],1.16 ± 0.64
